Screening results deposited in PubChem BioAssay by National Center for Advancing Translational Sciences (NCATS).
Shown are actives, neighbours in structure and some others; about 18% of the full set was active somewhere.
LDHA block: blocks human lactate dehydrogenase A | P00338 | purified LDHA, NADH/diaphorase-resazurin fluorescence; hits give low values | activity change, % (values are at about 110 or 230 µM) | 480,000 tested, 0.15% active | AID 1347041; in the data active = activity change below about -30%; inconclusive = mostly about -25% to -30%
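Resorufin fluorescence (ex540/em590), read at 0 and 20 min after diaphorase/resazurin addition, reports the NADH left after a 5 min room-temperature reaction of 2 nM human LDH5 with 0.06 mM NADH and 0.2 mM pyruvate.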
IL-1B inflam inh: inflammasome signaling inhibition, IL-1 beta readout; activity change, % at 57.5 µM; THP-1 LPS/ATP IL-1B secretion, AlphaLISA, 16 h; hits give low values; 360,000 tested, 4.7% active; in the data active = activity change below about -50%; inconclusive = mostly about -30% to -49%
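Secreted IL-1B measured by AlphaLISA bead assay after 16 h compound exposure of THP-1 cells; compounds (final up to 57.5 uM) added 1 h before LPS (250 ng/mL) and ATP (1.25 mM) stimulation; lower signal means less secretion.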
TDP1 cell CPT: DT40-hTDP1 cell growth loss with CPT. Potency, µM (top dose mostly 46.2 µM), actives largely listed as inhibitors. 420,000 tested, 12% active. chicken DT40 Tdp1-/-;hTDP1 cells + 20 nM CPT, ATP luminescence, 48 h; also: nearly all actives have a fitted effect of over 55% in size
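Cell growth measured by CellTiter-Glo luminescence after a minimum 48 h, 37 C compound exposure with 20 nM CPT in Tdp1-knockout DT40 cells stably expressing hTDP1, seeded 400/well; qHTS titration format.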
RORg inh: ROR gamma (mouse) transcription inhibition; 310,000 tested, 5.4% active; P51450; Drosophila S2 Gal4-RORgamma UAS-luciferase reporter, 20 h; Potency, µM (titrated, usually from 53.6 µM), most hits filed as inhibitors; also: nearly all actives have a fitted effect of over 60% in size
Target sequence (P51450 whole entry, looked up, the tested form may be a part): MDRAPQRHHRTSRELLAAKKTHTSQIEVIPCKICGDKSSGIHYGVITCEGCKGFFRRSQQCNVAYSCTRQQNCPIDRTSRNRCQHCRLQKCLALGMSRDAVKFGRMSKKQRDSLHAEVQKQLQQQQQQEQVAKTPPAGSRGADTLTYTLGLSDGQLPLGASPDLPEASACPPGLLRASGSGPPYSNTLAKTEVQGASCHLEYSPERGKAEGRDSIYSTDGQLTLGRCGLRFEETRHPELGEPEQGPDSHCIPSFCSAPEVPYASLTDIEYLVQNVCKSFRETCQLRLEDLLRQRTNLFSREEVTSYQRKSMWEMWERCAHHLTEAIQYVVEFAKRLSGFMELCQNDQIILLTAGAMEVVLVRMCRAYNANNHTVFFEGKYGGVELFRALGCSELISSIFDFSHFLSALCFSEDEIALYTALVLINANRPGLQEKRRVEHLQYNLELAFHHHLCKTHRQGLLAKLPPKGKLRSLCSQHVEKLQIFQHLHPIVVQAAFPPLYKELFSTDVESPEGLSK
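Compounds are pin-transferred onto Drosophila Schneider cells expressing a copper-inducible Gal4–ROR gamma transactivation domain fusion. After 1 hr, copper sulfate is added to 700 uM final; luciferase is read 20 hr later.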
DT40 TDP1 no CPT: qHTS for Inhibitors of human tyrosyl-DNA phosphodiesterase 1 (TDP1): qHTS in cells in absence of CPT; DT40 Tdp1-/- hTDP1 cells, no CPT, ATP luminescence, 48 h; Potency, µM (series often up to 46.2 µM), hits mostly inhibitors; 420,000 tested, 15% active; AID 686978, 2013; also: nearly all actives have a fitted effect of over 55% in size
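No-CPT arm: Tdp1-/-;hTDP1 DT40 cells (400/well) plus compounds, incubated ≥48 hr at 37 °C. Readout CellTiter-Glo luminescence.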
VP16 counter: inhibits Gal4-VP16 luciferase reporter, ROR gamma counter-screen | Drosophila S2 Gal4-VP16 UAS-luciferase, luminescence, 20 h | Potency, µM (top dose mostly 53.6 µM), most hits filed as inhibitors | 310,000 tested, 3.5% active;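 also: Gal4-VP16 expression switched on by copper sulfate through the metallothionein promoter; nearly all actives have a fitted effect of over 50% in size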
Large screens that a line does not name were inactive. Unless noted, calls follow the shape of the dose curve; as a rule, active = well fitted curve in the direction sought with a large enough effect; inconclusive = small, poorly fitted or top-dose-only effect, or another doubt; inactive = no such curve, though single readings can be large; an effect the other way counts as inactive or inconclusive.

CCCCCCn1nc(C(=O)OCC(=O)NCc2ccccc2F)c2ccccc2c1=O	none (no result: IL-1B inflam inh, TDP1 cell CPT, RORg inh, DT40 TDP1 no CPT, VP16 counter)
COc1cc(CN(C(=O)COc2ccc(Cl)cc2)c2ccccn2)cc(OC)c1OC	TDP1 cell CPT 18µM, DT40 TDP1 no CPT 8.2µM (no result: IL-1B inflam inh, RORg inh, VP16 counter)
CCCCN(CCCC)S(=O)(=O)c1nc(C)c(Cl)c(C)c1C#N	none (no result: IL-1B inflam inh, TDP1 cell CPT, RORg inh, DT40 TDP1 no CPT, VP16 counter)
CCOc1ccccc1C(=O)Nc1ccc2nc3c(c(Nc4ccc(OC)c(OC)c4)c2c1)CCCC3	TDP1 cell CPT 4.11µM, DT40 TDP1 no CPT 5.17µM (no result: IL-1B inflam inh, RORg inh, VP16 counter)
CCCN(CCC)C(=O)c1cc2cc(Br)ccc2oc1=O	none (no result: IL-1B inflam inh, TDP1 cell CPT, RORg inh, DT40 TDP1 no CPT, VP16 counter)
COc1ccc(C(=O)NNC(=O)Cc2ccc([N+](=O)[O-])cc2)cc1	none
Fc1cccc(-c2cc3nc(-c4ccccc4)cc(N4CCC5(CC4)OCCO5)n3n2)c1	TDP1 cell CPT inconclusive, DT40 TDP1 no CPT 23.1µM
CCC1CCCCN1CCCNC(=O)c1cc2c(Cl)nc3ccc(C)cc3c2s1 (configuration not stated)	TDP1 cell CPT 5.2µM, DT40 TDP1 no CPT 4.6µM (no result: IL-1B inflam inh, RORg inh, VP16 counter)
O=C(COc1ccccc1C(=O)Nc1ccccc1)Nc1cccc(Cl)c1	TDP1 cell CPT 17.8µM, DT40 TDP1 no CPT 17.8µM (no result: IL-1B inflam inh, RORg inh, VP16 counter)
Cc1c2ccccc2nc2c(F)c(NC(C)C)c(F)c(F)c12	IL-1B inflam inh -53, TDP1 cell CPT inconclusive, DT40 TDP1 no CPT inconclusive, VP16 counter inconclusive
O=S(=O)(c1ccccc1)N1CCN(C(=S)Nc2ccc(Br)cc2)CC1	IL-1B inflam inh -50, TDP1 cell CPT inconclusive
CCN(CC)C(=O)Oc1ccc2c(=O)c(Oc3ccc(C(=O)OC)cc3)coc2c1	none (no result: IL-1B inflam inh, TDP1 cell CPT, RORg inh, DT40 TDP1 no CPT, VP16 counter)
CC(C)CC1Nc2ncnc(N3CCOCC3)c2N(Cc2ccc(Br)cc2)C1=O (configuration not stated)	TDP1 cell CPT inconclusive, DT40 TDP1 no CPT inconclusive (no result: RORg inh, VP16 counter)
COc1cc(NC(=O)CSc2ncc(-c3ccc(F)cc3)o2)cc(OC)c1	none (no result: IL-1B inflam inh, TDP1 cell CPT, RORg inh, DT40 TDP1 no CPT, VP16 counter)
CCOc1ccccc1NC(=O)C1CCCN(S(=O)(=O)c2cccs2)C1 (configuration not stated)	TDP1 cell CPT 23µM, DT40 TDP1 no CPT 23µM (no result: IL-1B inflam inh, RORg inh, VP16 counter)
COCCN(Cc1nc2ccccc2c(=O)[nH]1)C(=O)Cc1csc(-c2ccc(C)cc2)n1	none (no result: IL-1B inflam inh, TDP1 cell CPT, RORg inh, DT40 TDP1 no CPT, VP16 counter)
COc1cc(OC)cc(C(=O)Nc2ccc3nc4c(c(Nc5ccc(OC)c(OC)c5)c3c2)CCCC4)c1	TDP1 cell CPT 4.11µM, DT40 TDP1 no CPT 23.1µM (no result: IL-1B inflam inh, RORg inh, VP16 counter)
Cn1c(=O)cc(OCCCC(=O)NCc2ccccn2)c2ccccc21	RORg inh inconclusive
CCOc1ccc(OCC)c(NC(=O)c2nc3ccccc3nc2N2CCOCC2)c1	none (no result: IL-1B inflam inh, TDP1 cell CPT, RORg inh, DT40 TDP1 no CPT, VP16 counter)
Cc1c(CCOC(=O)C23CC4CC(CC(C)(C4)C2)C3)sc[n+]1CC(=O)c1ccccc1	IL-1B inflam inh inconclusive, TDP1 cell CPT 23µM, DT40 TDP1 no CPT 21µM
O=c1cc(NCCO)c2ccccc2o1	none
COCC(=O)n1nc(NCc2ccc(Cl)cc2Cl)nc1NCc1ccc(Cl)cc1Cl	none (no result: IL-1B inflam inh, TDP1 cell CPT, RORg inh, DT40 TDP1 no CPT, VP16 counter)
CC(C)CC(=O)N1CCC(N2CCN(C)CC2)CC1	none (no result: IL-1B inflam inh, TDP1 cell CPT, RORg inh, DT40 TDP1 no CPT, VP16 counter)
O=C(Nc1ccc(Cl)cc1)N1CCOC12CCCCC2	none
O=C1C2=C(Nc3ccccc3SC2c2ccccc2)c2ccccc21 (configuration not stated)	none (no result: IL-1B inflam inh, TDP1 cell CPT, RORg inh, DT40 TDP1 no CPT, VP16 counter)
CCCCOc1cccc(C(=O)N(Cc2ccc(C)o2)c2ccccn2)c1	TDP1 cell CPT 15µM, DT40 TDP1 no CPT 9.2µM (no result: IL-1B inflam inh, RORg inh, VP16 counter)
CC(C)/C=C1\CC/C(=C\c2ccc(N(C)C)cc2)C1=O	IL-1B inflam inh inconclusive, RORg inh inconclusive, DT40 TDP1 no CPT inconclusive, VP16 counter inconclusive
CN(C(=O)c1ccc(OC2CCN(S(=O)(=O)N(C)C)CC2)cc1)C1CCCCC1	TDP1 cell CPT 21µM, DT40 TDP1 no CPT inconclusive
COc1cc(OC)c(OC)cc1/C=N/NC(=O)c1ccc(=O)n(C)c1	none
O=S(=O)(NC1=NCN(Cc2cccnc2)CN1)c1ccc(Cl)cc1	none (no result: IL-1B inflam inh, TDP1 cell CPT, RORg inh, DT40 TDP1 no CPT, VP16 counter)
O=C(NC(Cc1ccccc1)C(=O)Nc1ccc(N2CCOCC2)cc1)c1ccco1 (configuration not stated)	none (no result: IL-1B inflam inh, TDP1 cell CPT, RORg inh, DT40 TDP1 no CPT, VP16 counter)
O=C(COc1ccccc1C(=O)Nc1cccc([N+](=O)[O-])c1)Nc1ccc(Br)cc1	TDP1 cell CPT 7.94µM, DT40 TDP1 no CPT 15.8µM (no result: IL-1B inflam inh, RORg inh, VP16 counter)
CCN(CC(=O)Nc1ccc2c(c1)OC(F)(F)O2)Cc1nc2ccccc2c(=O)[nH]1	TDP1 cell CPT inconclusive, RORg inh 10µM, DT40 TDP1 no CPT inconclusive, VP16 counter inconclusive
CC1CCCCN1C(=O)c1ccc(OC2CCN(S(=O)(=O)N(C)C)CC2)cc1 (configuration not stated)	TDP1 cell CPT inconclusive, RORg inh inconclusive, DT40 TDP1 no CPT 10µM
O=C(c1cccs1)N1C[C@H](n2cc(-c3ccc(F)cc3)nn2)[C@@H](O)C[C@@H]1c1ccc(Cl)cc1	IL-1B inflam inh inconclusive, TDP1 cell CPT inconclusive, DT40 TDP1 no CPT inconclusive (no result: RORg inh, VP16 counter)
CCCCOc1ccc(NC(=O)c2ccccc2Cl)c2cccnc12	none (no result: IL-1B inflam inh, TDP1 cell CPT, RORg inh, DT40 TDP1 no CPT, VP16 counter)
COc1ccc(-c2nnc(-c3cc(OC)c(OC)c(OC)c3)o2)cc1OC	TDP1 cell CPT 14.6µM, DT40 TDP1 no CPT 14.6µM (no result: IL-1B inflam inh)
COc1ccc(C(=O)N(C)c2ccccc2C(=O)NCCc2ccccc2)cc1	TDP1 cell CPT 4.11µM, DT40 TDP1 no CPT 2.91µM
COc1ccc(-c2sc3ccccc3c2C#CCCO)cc1	TDP1 cell CPT 25.9µM, DT40 TDP1 no CPT inconclusive
